# Source: PubChem BioAssay (NCATS)
# Experiment: High-throughput drug toxicity screening in the BPDCN cell line Cal-1 (AID 1224825)
# Details: Cal-1 BPDCN cell viability, qHTS; at 45.8 µM (top of the series) unless noted
# Source text: Blastic plasmacytoid dendritic cell neoplasm (BPDCN) is a rare, aggressive and largely incurable hematologic malignancy originating from plasmacytoid dendritic cells (pDCs). Although an initial response to chemotherapy is common, BPDCN prognosis is extremely poor and most patients relapse with drug-resistant disease leading to a median overall survival of ~1 year after diagnosis. To explore novel potential therapeutic strategies in BPDCN, we performed a high-throughput drug toxicity screening in BPDCN cell liens, using of a library of 1,912 small molecules, enriched for compounds that are either approved or in early stages of development for cancer therapy.
# A total of 500 exponentially growing Cal-1 cells were seeded per well in 5 uL of media (RPMI + Glutamine, without phenol red plus10% FBS and 1X Pen/Strep) into 1536-well solid white high base tissue culture treated Greiner One Bio Plates (789173-F), using a multidrop combi dispenser and a small sterile cassette. Compounds and controls totaling 23nL per well (negative control DMSO and positive control 9.2 uM Bortezomib-final) were immediately added to the plates using a 1536 head pin tool from Kalypsys. The plates were then covered with stainless steel gasket lids from Kalypsys and incubated for 48 hours at 37C under 95% relative humidity with 5% CO2. After 48 hours, the plates were removed and allowed to reach room temperature before 3 uL of Cell Titer Glo reagent (Promega) were added using an Aurora Flying Reagent Dispenser Bioraptor. The plates were then spun at 1000 rpms to remove bubbles and incubated for 15 minutes at room temperature before reading on a ViewLux using a luminescent filter with a 10 second exposure. The relative luciferase units were used to calculated percent activity using DMSO as 100% and Bortezomib as 0%.
row,SMILES,viability (% of control)
1,O=C1Nc2ccc(Cl)cc2C(C#CC2CC2)(C(F)(F)F)O1 (stereo not given),56.5%
2,COCCOc1nc(-c2ccc(Cl)c(Cl)c2)n(-c2ccc(NC(=O)CCl)cc2)n1,37.2%
3,CCOC1OC(=O)C[C@H]1NC(=O)[C@@H]1CCCN1C(=O)[C@@H](NC(=O)c1ccc(N)c(Cl)c1)C(C)(C)C (stereo not given in full),16.7%
4,COc1ccc(-c2nc(N3CCOCC3)c3sc(CN(C)c4ncc(C(=O)NO)cn4)cc3n2)cn1,2.7%
5,O=C(CCc1ccc(O)cc1)c1c(O)cc(O)cc1O[C@@H]1O[C@H](CO)[C@H](O)[C@H](O)[C@H]1O,107%
6,COc1cc(Nc2ncc(F)c(Nc3ccc4c(n3)NC(=O)C(C)(C)O4)n2)cc(OC)c1OC,58.1%
7,CO[C@H]1C[C@@H]2CC[C@@H](C)[C@@](O)(O2)C(=O)C(=O)N2CCCC[C@@H]2C(=O)O[C@H]([C@@H](C)C[C@@H]2CC[C@H](O)[C@H](OC)C2)CC(=O)[C@H](C)C=C(C)[C@@H](O)[C@@H](OC)C(=O)[C@H](C)C[C@H](C)C=CC=CC=C1C,2.54%
8,COc1ccc(Cc2ccc(NC(N)=O)cc2)cc1-c1cccc(Cl)c1,91.3%
9,Clc1cc(Cl)cc(CNc2ncncc2-c2ccc3c(c2)OCO3)c1,11.1%
10,COc1cc(N2CCC(N3CCN(C)CC3)CC2)ccc1Nc1ncc(Cl)c(Nc2ccccc2S(=O)(=O)C(C)C)n1,2.84%
11,CN1CCN(CCOc2cc(OC3CCOCC3)c3c(Nc4c(Cl)ccc5c4OCO5)ncnc3c2)CC1,2.69%
12,c1ccc2c(Cc3c[nH]c4ccccc34)c[nH]c2c1,13.2%
13,COc1cc2ncnc(Nc3ccc(F)c(Cl)c3)c2cc1OCCCN1CCOCC1,4.41% [at 92.2 µM]
14,NC(=O)NN=Cc1ccc([N+](=O)[O-])o1,72.8%
15,Cc1ccc(/C=N/NC(=O)c2ccccc2Oc2ccccc2)o1,18.6%
16,C=C1C(=O)OC(CCCCCCCC)C1C(=O)O (stereo not given),98%
17,CC(C)C[C@H](CC(=O)O)C(=O)N[C@@H](Cc1c[nH]c2ccccc12)C(=O)N[C@@H](C)c1ccccc1,6.64%
18,COc1ccc2cc(-c3nc(-c4ccc(S(C)=O)cc4)[nH]c3-c3ccncc3)ccc2c1 (stereo not given),65.1%
19,CC(=O)OC1C(C)OC(Oc2c(-c3ccc(O)cc3)oc3cc(O)cc(O)c3c2=O)C(O)C1OC(C)=O (stereo not given),7.44%
20,N[C@@]1(C(=O)O)CS(=O)(=O)[C@H]2[C@H](C(=O)O)[C@H]21,76%

row,SMILES,viability (% of control)
1,C[C@]12CC[C@@H]3c4ccc(O)cc4CC[C@H]3[C@H]1C[C@@H](O)[C@H]2O,67.8%
2,Cc1ccc(Nc2cc(-c3cccc(N4C(=O)c5ccccc5C4=O)c3)ncn2)cc1NS(C)(=O)=O,13.1%
3,COc1cc2nc(-c3ccc(N4CCN(C)CC4)cc3)nc(NCCN3CCOCC3)c2cc1OC,2.25%
4,CN(C)c1cc(NC(=O)CNC(C)(C)C)c(O)c2c1C[C@@H]1C[C@H]3[C@H](N(C)C)C(=O)C(C(N)=O)=C(O)[C@@]3(O)C(=O)C1=C2O,97.2%
5,COc1ccc(-c2oc3c(CC=C(C)C)c(OC4O[C@H](CO)[C@@H](O)[C@H](O)[C@@H]4O)cc(O)c3c(=O)c2OC2O[C@@H](C)[C@H](O)[C@@H](O)[C@@H]2O)cc1 (stereo not given in full),102%
6,C[C@]12CCC3c4ccc(O)cc4CCC3C1CCC2=O (stereo not given in full),62.5%
7,NS(=O)(=O)c1cccc2c1C(=O)c1cccc(O)c1C2=O,3.92%
8,O=c1[nH]cnc2c1ncn2[C@H]1CC[C@@H](CO)O1,121%
9,COc1ccc(-c2coc3cc(O)cc(O)c3c2=O)cc1,86.9%
10,CCn1c(C(=O)N(C2CC2)C2CC2)cc2c3c(ncn3C)c(Nc3cc(C)n(C)n3)nc21,90.8%
11,O=C(CCCCCCC(=O)Nc1ccccc1)NO,7.8%
12,O=c1c(-c2ccc(O)cc2)coc2cc(O)ccc12,109%
13,O=C(NOCC(O)CO)c1cc(Br)c(F)c(F)c1Nc1ccc(I)cc1F (stereo not given),57.3%
14,CON=C(C(=O)N[C@@H]1C(=O)N2C(C(=O)OCOC(=O)C(C)(C)C)=C(C=Cc3scnc3C)CS[C@H]12)c1csc(N)n1,115%
15,c1cc(-c2sc(-c3ccncc3)c(-c3ccncc3)c2-c2ccncc2)ccn1,79.1%
16,Cc1c[nH]c(C=C2C(=O)Nc3ccccc32)c1CCC(=O)O,55.9%
17,O=C(O)C=Cc1ccc(O)c(O)c1,8.99%
18,CS(=O)c1ccc(-c2nc(-c3ccc(F)cc3)c(-c3ccncc3)[nH]2)cc1 (stereo not given),14.2% [at 92.2 µM]
19,O=C(O)CCC1CCC(c2cc(F)ccc2F)(S(=O)(=O)c2ccc(Cl)cc2)CC1 (stereo not given),9.48%
20,CCc1ccc(C=C2SC(=S)NC2=O)cc1,83.2%
